# Measured values published in PubChem BioAssay.
# Where “and” joins values, the source holds several entries; their conditions need not be identical. Equal values may be shown once. Calls of active or inactive are those of the source. Unless noted, no stated cut-off is given here; in the data, active means inhibition above about 80%; inactive means the rest.
# Experiments:
# [1] = target: NAD(+) hydrolase SARM1 (Homo sapiens) (UniProt Q6SZW1); test: blocking NAD cleavage by SARM1 SAM-TIR – cell lysate, NAD-Glo luminescence (AID 1508614;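 active means compound whose remaining NAD level is above about 45 nM, limit read from the data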); details: SAM-TIR HEK293T lysate NADase, at 1 µM, stronger effect = higher value
# NAD(+) hydrolase SARM1 (Homo sapiens), sequence (Q6SZW1 whole entry, looked up, the tested form may be a part): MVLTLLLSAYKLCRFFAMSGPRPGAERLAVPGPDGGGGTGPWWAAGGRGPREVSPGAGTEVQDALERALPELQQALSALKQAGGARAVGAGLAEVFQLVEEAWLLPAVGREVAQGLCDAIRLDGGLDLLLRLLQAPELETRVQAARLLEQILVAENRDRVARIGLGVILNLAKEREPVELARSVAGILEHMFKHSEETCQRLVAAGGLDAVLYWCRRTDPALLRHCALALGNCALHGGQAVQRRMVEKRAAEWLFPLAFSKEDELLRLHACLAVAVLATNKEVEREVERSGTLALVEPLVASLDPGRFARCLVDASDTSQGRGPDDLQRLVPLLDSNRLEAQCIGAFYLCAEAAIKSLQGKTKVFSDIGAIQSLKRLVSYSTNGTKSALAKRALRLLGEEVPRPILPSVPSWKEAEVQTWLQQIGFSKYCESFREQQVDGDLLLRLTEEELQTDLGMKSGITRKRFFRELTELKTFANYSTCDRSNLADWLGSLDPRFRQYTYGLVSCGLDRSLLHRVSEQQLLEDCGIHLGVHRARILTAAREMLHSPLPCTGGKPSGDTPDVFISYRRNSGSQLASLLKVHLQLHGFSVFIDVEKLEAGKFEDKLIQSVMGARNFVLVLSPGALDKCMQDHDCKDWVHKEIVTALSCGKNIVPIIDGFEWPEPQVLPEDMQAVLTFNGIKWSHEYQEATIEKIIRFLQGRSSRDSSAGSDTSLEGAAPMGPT
# [2] = target: Mitogen-activated protein kinase 7 (Homo sapiens) (UniProt Q13164); test: Gal4-ERK5 driven luciferase induction – cell-based, HTS, primary screen (AID 1508626;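 active means luciferase signal above three times the same-plate solvent-only control wells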;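 further: luciferase driven by Gal4-ERK5 fusion binding five Gal4 sites before minimal TATA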); details: HeLa Gal4-ERK5 transactivation, 18 h, at 5 µM, stronger effect = higher value
# Mitogen-activated protein kinase 7 (Homo sapiens), sequence (Q13164 whole entry, looked up, the tested form may be a part): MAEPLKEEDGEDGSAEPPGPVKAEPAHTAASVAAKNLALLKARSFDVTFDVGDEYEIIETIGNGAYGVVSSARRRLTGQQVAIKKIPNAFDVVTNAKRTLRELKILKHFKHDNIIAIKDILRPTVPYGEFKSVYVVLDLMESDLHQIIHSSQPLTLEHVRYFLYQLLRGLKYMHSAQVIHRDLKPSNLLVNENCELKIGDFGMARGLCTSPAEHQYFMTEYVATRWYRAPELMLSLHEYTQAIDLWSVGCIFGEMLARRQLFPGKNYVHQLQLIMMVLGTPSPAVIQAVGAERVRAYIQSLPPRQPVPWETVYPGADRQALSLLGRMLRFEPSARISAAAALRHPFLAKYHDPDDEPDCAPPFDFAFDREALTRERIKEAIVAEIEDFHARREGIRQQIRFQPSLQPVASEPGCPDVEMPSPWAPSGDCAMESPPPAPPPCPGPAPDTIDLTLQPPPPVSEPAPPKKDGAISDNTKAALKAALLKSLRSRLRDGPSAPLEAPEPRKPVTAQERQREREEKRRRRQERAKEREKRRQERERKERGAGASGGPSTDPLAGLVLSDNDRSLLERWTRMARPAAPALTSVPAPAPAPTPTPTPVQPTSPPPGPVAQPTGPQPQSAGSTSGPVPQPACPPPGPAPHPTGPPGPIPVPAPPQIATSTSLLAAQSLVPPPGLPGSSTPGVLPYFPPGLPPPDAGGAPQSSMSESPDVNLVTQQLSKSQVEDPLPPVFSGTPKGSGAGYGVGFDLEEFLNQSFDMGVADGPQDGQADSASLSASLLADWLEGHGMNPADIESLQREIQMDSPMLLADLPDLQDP
# [3] = galactose survival enhancers in mitochondrial complex I cybrids – cell-based, galactose medium, ATP luminescence, primary screen (AID 1645843;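 active means z-score of at least 1.8 in each of two replicates, scored against plate mean and spread of sample wells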;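 further: positive z means more ATP and so rescue of galactose-driven cybrid death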); details: complex I mutant cybrid cells, 72 h, stronger effect = higher value
# [4] = growth inhibition, single agent or in combination, cell-based, chromothripsis tumors, cisplatin or BGB combos (AID 1671449); details: LFS_MB_P medulloblastoma cells;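 further: cells exposed for 96 hours; 0% = vehicle DMSO and 100% = killing by high DMSO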
# [5] = growth inhibition, single agent and combos, cell-based, chromothripsis tumors, cisplatin or BGB combos (AID 1671450); details: HDN33 neuroblastoma cells, stronger effect = higher value;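 further: cells exposed to compound for four days; 0% = vehicle DMSO and 100% = cell killing by high DMSO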
# [6] = growth inhibition, single agents and combos, ICB984, cell-based, cisplatin or BGB combos, synergistic combos for chromothripsis tumors (AID 1671451; call rule not given here;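 further: cells exposed for 96 hours before readout; 0% = vehicle DMSO and 100% = killing by high DMSO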); details: ICB984 medulloblastoma cells, drug combinations, stronger effect = higher value
# [7] = growth inhibition, single agents and combos, LFS_MB_1R, cell-based, cisplatin or BGB combos, synergistic combos for chromothripsis tumors (AID 1671452); details: LFS_MB_1R medulloblastoma cells, stronger effect = higher value;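 further: cells exposed for 96 hours before readout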
# [8] = growth inhibition, single agents and combos, HTB85, cell-based, BGB or cisplatin IC20 combos, synergistic combos for chromothripsis tumors (AID 1671453); details: HTB85 osteosarcoma cells, drug combinations, stronger effect = higher value;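 further: cells exposed for 96 hours before readout; 0% = vehicle DMSO and 100% = high DMSO killing control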
# [9] = growth inhibition, single agents and combos, CRL2098, cell-based, BGB or cisplatin IC20 combos, synergistic combos for chromothripsis tumors (AID 1671454); details: CRL2098 osteosarcoma cells, drug combinations, stronger effect = higher value;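 further: cells exposed for 96 h before readout; 0% = vehicle DMSO and 100% = killing by high DMSO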
# [10] = growth inhibition, single agents and combos, HD-MB03, cell-based, BGB or cisplatin IC20 combos, synergistic combos for chromothripsis tumors (AID 1671455; in the data active means inhibition above about 83%;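 further: 0% = vehicle DMSO and 100% = high DMSO as cytotoxic control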); details: HD-MB03 medulloblastoma cells, stronger effect = higher value
# [11] = growth inhibition, single agents and combos, UWB1.289, cell-based, BGB or cisplatin combos, synergistic combos for chromothripsis tumors (AID 1671456); details: UWB1.289 ovarian carcinoma cells, stronger effect = higher value;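 further: cells exposed to compound for four days; 0% = vehicle DMSO and 100% = killing by high DMSO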
# [12] = growth inhibition, single agents and combos, LFS_MB_2R, cell-based, cisplatin combos, synergistic combos for chromothripsis tumors (AID 1671457); details: LFS_MB_2R medulloblastoma cells, stronger effect = higher value;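 further: cells exposed to compound for four days before readout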
# [13] = growth inhibition, MDA-MB-436, cell-based, BGB or cisplatin combos, synergistic combos for chromothripsis tumors (AID 1671458; call rule not given here;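 further: cells exposed for 96 hours; 0% = vehicle DMSO and 100% = killing by high DMSO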); details: MDA-MB-436 breast carcinoma growth inhibition, drug combinations, stronger effect = higher value
# [14] = UWB1.289_BRCA1 ovarian cancer growth, cell-based, BGB or cisplatin combinations (AID 1671459); details: UWB1.289 BRCA1 ovarian carcinoma, drug combinations, stronger effect = higher value
# [15] = drug combination toxicity in non-malignant astrocytes – cell-based, BGB or cisplatin IC20 combos, cytotoxicity control for chromothriptic childhood tumor combination screen (AID 1671460); details: Human astrocytes, viability inhibition, drug combinations, at 0.5 µM, stronger effect = higher value;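 further: cells exposed to compounds for 96 hours before viability readout; 0% = vehicle and 100% = killing control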
# [16] = BT084 cell growth, single and combined drugs, ICGC_MB145, cisplatin and BGB IC40 combos (AID 1671461); details: BT084 medulloblastoma cells, drug combinations, stronger effect = higher value;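 further: cells exposed to drugs for 96 hours; 0% = vehicle DMSO and 100% = high DMSO full killing control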
# [17] = RCMB18 cell growth, single agent and combined, cisplatin and BGB IC40 combos (AID 1671462); details: RCMB18 medulloblastoma cells, stronger effect = higher value;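 further: cells exposed to compound for four days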
# [18] = CRL1545 cell growth, single agent and combined, cisplatin and BGB IC20 combos (AID 1671464); details: CRL1545 osteosarcoma cells, stronger effect = higher value;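 further: cells exposed to compound for 96 hours before readout; 0% = vehicle DMSO and 100% = high DMSO killing control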
# [19] = measured here: combination with BGB IC40, at 0.05 µM
# [20] = measured here: with BGB IC20 combination, at 0.5 µM
# [21] = measured here: with cisplatin IC20 combination, at 0.5 µM
# [22] = measured here: combination with cisplatin, at 0.5 µM
# [23] = measured here: combination with cisplatin, at 5 µM
compound,measurement,setting,value
CN(C)/N=N/c1nc[nH]c1C(N)=O,remaining NAD,[1],10 nM (inactive)
same,luciferase signal,[2],28 AU (inactive)
same,z-score,[3],-1.27 (inactive)
same,inhibition,"[4]; at 0.5 µM, stronger effect = higher value",-23.9% (inactive) and -10.4% (inactive)
same,inhibition,"[4]; measured here: combination with BGB IC20, at 0.005 µM",22.6% and -26.8%
same,inhibition,"[4]; measured here: combination with BGB IC40, at 0.005 µM",-4.64% and -12.1%
same,inhibition,[4]; [19],6.08% and -27.5%
same,inhibition,"[4]; measured here: combination with cisplatin, at 0.5 µM, stronger effect = higher value",-35.1% and -31.1%
same,inhibition,"[4]; measured here: combination with cisplatin, at 5 µM, stronger effect = higher value",-14.4% and -39%
same,inhibition,"[5]; BGB combo, at 5 µM",18.6% and -37%
same,inhibition,[5]; at 0.5 µM,0.39% (inactive) and -45.8% (inactive)
same,inhibition,"[5]; cisplatin combo, at 5 µM",25.6% and -37.1%
same,inhibition,[5]; [20],-1.18% and -51%
same,inhibition,[5]; [21],-5.95% and -47.5%
same,inhibition,"[5]; single agent, at 5 µM",47.2% and 2.95%
same,inhibition,"[6]; BGB IC20 combo, at 0.005 µM",0.732% and 6.78%
same,inhibition,"[6]; BGB IC40 combo, at 0.005 µM",-12.9% and -11.7%
same,inhibition,"[6]; BGB IC40 combo, at 0.05 µM",12.2% and -40.2%
same,inhibition,[6]; at 0.5 µM,-9.82% (inactive) and -15.2% (inactive)
same,inhibition,"[6]; cisplatin combo, at 0.05 µM",9.76% and -45.2%
same,inhibition,"[6]; cisplatin combo, at 0.5 µM",-14.5% and -8.2%
same,inhibition,"[6]; cisplatin combo, at 5 µM",-16% and -22.9%
same,inhibition,"[6]; measured here: 5 uM single agent, at 5 µM",-26.7% and -20.4%
same,inhibition,[7]; at 0.5 µM,-6.85% (inactive) and -29.4% (inactive)
same,inhibition,[7]; [19],-7.35% and -52.3%
same,inhibition,[7]; [22],9.4% and -47.7%
same,inhibition,[7]; [23],3.18% and -94.1%
same,inhibition,[8]; at 0.5 µM,-1.95% (inactive) and -35.1% (inactive)
same,inhibition,"[8]; measured here: with BGB IC20, at 0.5 µM",3.62% and -33.2%
same,inhibition,"[8]; measured here: with BGB IC20, at 5 µM",-31.2% and -31.5%
same,inhibition,"[8]; measured here: with cisplatin IC20, at 0.5 µM",-17.3% and -45.8%
same,inhibition,"[8]; measured here: with cisplatin IC20, at 5 µM",-16% and -61.7%
same,inhibition,"[8]; single agent, at 5 µM",-8.44% and -20.4%
same,inhibition,[9]; at 0.5 µM,-3.56% (inactive) and -92.1% (inactive)
same,inhibition,"[9]; measured here: combination with BGB at IC20, at 0.5 µM",-50.1% and -47.1%
same,inhibition,"[9]; measured here: combination with cisplatin at IC20, at 0.5 µM",34.4% and -173%
same,inhibition,[10]; at 0.5 µM,0.8% (inactive) and -6.95% (inactive)
same,inhibition,"[10]; measured here: combo with BGB at IC20, at 0.5 µM",4.98% and -8.86%
same,inhibition,"[10]; measured here: combo with cisplatin at IC20, at 0.5 µM",-6.17% and -0.723%
same,inhibition,[11]; at 0.5 µM,18.9% (inactive) and 3.21% (inactive)
same,inhibition,"[11]; measured here: inhibition with BGB combination, at 0.05 µM",0.064% and -13.3%
same,inhibition,"[11]; measured here: inhibition with cisplatin combination, at 0.05 µM",3.6% and -43.6%
same,inhibition,[12]; at 0.5 µM,10.1% (inactive) and -20.6% (inactive)
same,inhibition,[12]; [22],14.2% and -25.1%
same,inhibition,[12]; [23],-36.9% and -16%
same,inhibition,[13]; at 0.5 µM,1.6% (inactive) and -18.5% (inactive)
same,inhibition,"[13]; measured here: BGB combination, at 0.5 µM",7.15% and -18%
same,inhibition,"[13]; measured here: BGB combination, at 5 µM",1.32% and -19%
same,inhibition,"[13]; measured here: cisplatin combination, at 0.5 µM",0.111% and -24.2%
same,inhibition,"[13]; measured here: cisplatin combination, at 5 µM",-5.49% and -14.5%
same,inhibition,"[14]; BGB combination, concentration series, at 5 µM",47.3% and 36.9%
same,inhibition,[14]; at 0.5 µM,15.9% (inactive) and 4.03% (inactive)
same,inhibition,"[14]; cisplatin combination, concentration series, at 5 µM",53.7% and 25.2%
same,inhibition,[15],-0.79% (inactive) and 0.55% (inactive)
same,inhibition,[15]; measured here: combo with BGB IC20,-3.87% and 2.32%
same,inhibition,[15]; measured here: combo with cisplatin IC20,-4.67% and -1.77%
same,inhibition,[16]; at 0.5 µM,-1.62% (inactive) and -14.7% (inactive)
same,inhibition,"[16]; cisplatin combination, at 0.5 µM",-8.23% and -62.9%
same,inhibition,"[16]; cisplatin combination, at 5 µM",1.87% and -8.42%
same,inhibition,"[16]; measured here: BGB IC40 combination 0.05 uM, at 0.05 µM",46.6% and -5.42%
same,inhibition,"[16]; single agent, at 5 µM",-9.68% and -13.7%
same,inhibition,[17]; at 0.5 µM,-1.34% (inactive) and -9.83% (inactive)
same,inhibition,"[17]; cisplatin combo, at 5 µM",6.92% and -42.9%
same,inhibition,"[17]; measured here: BGB IC40 combination, at 0.05 µM",-11.2% and -7.61%
same,inhibition,[17]; [22],10.1% and -9.31%
same,inhibition,"[17]; single agent, at 5 µM",3.33% and -8.99%
same,inhibition,[18]; at 0.5 µM,-2.87% (inactive) and -54.9% (inactive)
same,inhibition,[18]; [20],-14.8% and -42.6%
same,inhibition,[18]; [21],0.906% and -63.6%
same,inhibition,"[18]; single agent, at 0.05 µM",-1.35% and -67.8%
same,inhibition,"[18]; single agent, at 5 µM",10.4% and -50.2%
